Several values for one entry are separate records, joined by “and”; a condition that tells them apart may be missing. Identical values can stand only once. Records with an inconclusive call do not appear. Activity calls are given as the source filed them. Unless noted, calls come from the whole dose curve; as a rule, active = well fitted curve in the direction sought with a large enough effect in the repeat runs; inconclusive = weak or mixed curves; inactive = no such curve, though single readings can be large; an effect the other way counts as inactive or inconclusive.
What was measured:
[1] = A CellTox Green Cytotoxicity Assay to monitor cytotoxicity in HepG2 cells - 8 hour (AID 1224890); note: nearly all actives have a fitted effect of over 45% in size; note: potency is the fitted concentration of half-maximal effect
Method in brief: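 First, HepG2 cells (600/well) mixed with reagent were plated; second, after 5 h at 37 C they received compounds via pintool; third, fluorescence was measured at 0 h through 40 h at 8 h intervals.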

[2] = qHTS assay to identify small molecule antagonists of the estrogen receptor alpha (ER-alpha) signaling pathway using the BG1 cell line in the presence of 0.1 nM 17-beta-estradiol - cell viability counter screen (AID 1259241); note: nearly all actives have a fitted effect of over 40% in size
Method in brief: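 CellTiter-Fluor read (30 min, 37C) on ER-alpha/ERE-luc VM7Luc4E2 cells; 22 hr compound treatment; agonist 0.1 nM E2 final; same-well multiplex.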

[3] = qHTS assay to identify small molecule antagonists of the androgen receptor (AR) signaling pathway using the MDA cell line in the presence of 0.5 nM R1881 - cell viability counter screen (AID 1259242); note: nearly all actives have a fitted effect of over 45% in size
Method in brief: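 qHTS format. MDA-kb2 (MMTV-luc, AR/GR responsive) + cpd + 0.5 nM R1881 final, 16 hr 37C/0% CO2 → CellTiter-Fluor 30 min → fluorescence intensity.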

[4] = biological target: Estrogen receptor (Homo sapiens) (UniProt P03372); test: qHTS assay to identify small molecule antagonists of the estrogen receptor alpha (ER-alpha) signaling pathway using the BG1 cell line in the presence of 0.1 nM 17-beta-estradiol (AID 1259244); note: nearly all actives have a fitted effect of over 50% in size
Estrogen receptor (Homo sapiens), sequence (P03372 whole entry, looked up): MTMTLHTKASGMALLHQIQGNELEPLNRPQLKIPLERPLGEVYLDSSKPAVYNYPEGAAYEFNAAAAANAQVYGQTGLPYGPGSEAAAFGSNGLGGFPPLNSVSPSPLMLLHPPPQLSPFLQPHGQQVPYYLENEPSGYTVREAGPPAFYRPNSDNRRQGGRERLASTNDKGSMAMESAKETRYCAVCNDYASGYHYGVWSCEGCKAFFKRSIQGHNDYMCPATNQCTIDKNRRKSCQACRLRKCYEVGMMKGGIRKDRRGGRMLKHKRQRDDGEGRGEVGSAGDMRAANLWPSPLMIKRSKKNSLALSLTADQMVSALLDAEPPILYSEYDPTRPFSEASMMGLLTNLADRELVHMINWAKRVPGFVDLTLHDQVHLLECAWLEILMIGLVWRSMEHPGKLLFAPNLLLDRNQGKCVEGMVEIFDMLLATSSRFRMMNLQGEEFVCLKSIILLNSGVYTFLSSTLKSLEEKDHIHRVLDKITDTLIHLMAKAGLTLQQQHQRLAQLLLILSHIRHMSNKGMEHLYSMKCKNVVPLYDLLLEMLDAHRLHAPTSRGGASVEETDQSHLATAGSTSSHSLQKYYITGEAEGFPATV
Method in brief: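 Reporter is a stably transfected luciferase under four estrogen responsive elements in VM7Luc4E2 cells expressing native full-length ER-alpha; inhibition of 0.1 nM (final) 17beta-estradiol-driven signal over 22 h is read by luminescence.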

[5] = qHTS assay to identify small molecule HDAC inhibitors - cell viability counter screen (AID 1259365); note: series mostly up to about 92 µM; nearly all actives have a fitted effect of over 50% in size
Method in brief: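 To flag cytotoxic hits, 1,500 wild-type HCT-116 cells per well, plated the day before, receive test compounds for 2hr at 37 C before CellTiter-Glo reagent and a luminescence read.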

[6] = qHTS assay to identify small molecule agonists of the sonic hedgehog signaling (Shh) pathway - cell viability counter screen (AID 1259366); note: nearly all actives have a fitted effect of over 50% in size; note: potency is the fitted concentration of half-maximal effect
Method in brief: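 Fluorescence from CellTiter-Fluor reports live cells in this counter screen. NIH/3T3-derived Gli1-Luc reporter cells receive test compounds for 24hr at 37C; reagent goes in at 23hr.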

[7] = qHTS assay to identify small molecule antagonists of the sonic hedgehog signaling (Shh) pathway - cell viability counter screen (AID 1259367); note: nearly all actives have a fitted effect of over 55% in size; note: potency is the fitted concentration of half-maximal effect
Method in brief: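 Conditioned medium drove Shh signaling in 3T3 Gli1-Luc cells exposed to compounds at 37C and 5% CO2. Viability was determined from CellTiter-Fluor fluorescence, with reagent incubated 1 hr after 23 hr of treatment.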

[8] = qHTS assay to identify small molecule agonists of the sonic hedgehog signaling (Shh) pathway (AID 1259368; calls by dose curve;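 note: NIH/3T3-derived 3T3Gli1-Luc cells carrying a stable Gli1-driven firefly luciferase reporter; series mostly up to about 92 µM; nearly all actives have a fitted effect of over 15% in size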)
Method in brief: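 Quantitative high-throughput format using a Gli1-driven firefly luciferase reporter line derived from NIH/3T3 cells. After a 24 hr compound treatment at 37 C and 5% CO2, luminescence reported Gli1 response element activity.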

[9] = biological target: Estrogen receptor beta (Homo sapiens) (UniProt Q92731); test: qHTS assay to identify small molecule agonists of the estrogen receptor beta (ER-beta) signaling pathway (AID 1259377; active = well fitted activation curve with a large enough effect in the signal ratio in the repeat runs, not every such curve was filed as active; the % refers to the signal ratio)
Estrogen receptor beta (Homo sapiens), sequence (Q92731 whole entry, looked up): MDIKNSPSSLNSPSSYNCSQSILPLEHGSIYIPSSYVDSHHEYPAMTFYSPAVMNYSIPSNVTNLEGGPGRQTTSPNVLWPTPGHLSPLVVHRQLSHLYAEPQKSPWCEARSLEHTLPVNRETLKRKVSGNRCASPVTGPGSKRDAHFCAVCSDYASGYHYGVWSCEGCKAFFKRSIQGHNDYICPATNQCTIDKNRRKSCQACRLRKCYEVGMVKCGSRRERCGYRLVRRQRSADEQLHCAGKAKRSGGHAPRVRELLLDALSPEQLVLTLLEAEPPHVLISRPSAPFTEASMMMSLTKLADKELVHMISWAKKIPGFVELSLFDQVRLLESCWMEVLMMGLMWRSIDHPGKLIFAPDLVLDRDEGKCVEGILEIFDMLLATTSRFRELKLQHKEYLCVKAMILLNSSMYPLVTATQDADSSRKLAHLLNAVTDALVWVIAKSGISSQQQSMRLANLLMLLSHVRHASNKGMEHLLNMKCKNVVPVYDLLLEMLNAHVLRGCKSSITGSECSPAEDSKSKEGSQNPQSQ
Method in brief: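 Screening used GripTite ER-beta-UAS-bla cells held in 2% charcoal-stripped FBS medium. After overnight (16 hr) compound incubation at 37C, beta-lactamase activity was detected with a FRET substrate by fluorescence.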

[10] = biological target: Estrogen receptor beta (Homo sapiens) (UniProt Q92731); test: qHTS assay to identify small molecule antagonists of the estrogen receptor beta (ER-beta) signaling pathway (AID 1259378; active = well fitted inhibition curve with a large enough effect in the signal ratio in the repeat runs, not every such curve was filed as active; the % refers to the signal ratio)
Method in brief: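 ER-beta-UAS-bla HEK293T (GripTite) cells in 2% charcoal-stripped FBS medium were preincubated 6 hr at 37C, dosed with compound, then stimulated with 1 nM E2 (final) for 16 hr; beta-lactamase reporter read by B/G FRET fluorescence after 2 hr substrate loading.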

[11] = qHTS assay to identify small molecule agonists of the androgen receptor (AR) signaling pathway in the presence of an antagonist - cell viability counter screen (AID 1259379);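 note: MDA-kb2 human breast cancer cells carrying an MMTV luciferase reporter; series mostly up to about 92 µM; nearly all actives have a fitted effect of over 25% in size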
Method in brief: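 Nilutamide-containing (3.0uM final) MDA-kb2 cultures, 3,000 cells/well, were treated with compounds across 15 concentrations. After 16 hr at 37C with no CO2, cell viability was determined by CellTiter-Fluor fluorescence in the luciferase assay wells.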

[12] = qHTS assay to identify small molecule agonists of the estrogen receptor beta (ER-beta) signaling pathway - cell viability counter screen (AID 1259380); note: nearly all actives have a fitted effect of over 30% in size
Method in brief: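 Steps: plate ER-beta-UAS-bla HEK293T cells, rest 6 hr; add compounds in DMSO; incubate 16 hr at 37C, 5% CO2; add FRET substrate 2 hr; add CellTiter-Glo, wait 30 min at room temperature; read luminescence.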

[13] = qHTS assay to identify small molecule antagonists of the estrogen receptor beta (ER-beta) signaling pathway - cell viability counter screen (AID 1259382); note: series mostly up to about 92 µM; nearly all actives have a fitted effect of over 55% in size
Method in brief: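 Viability is scored by CellTiter-Glo luminescence (30 min, room temperature) in ER-beta-UAS-bla HEK293T wells already read for reporter fluorescence. Compound exposure lasts 16 hr at 37C alongside 1nM 17-beta-estradiol in charcoal-stripped serum medium.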

[14] = biological target: Estrogen receptor (Homo sapiens) (UniProt P03372); test: qHTS assay to identify small molecule agonists of the estrogen receptor alpha (ER-alpha) signaling pathway in the presence of an antagonist (AID 1259383; calls by dose curve; note: top concentration of the series differs between compounds; nearly all actives have a fitted effect of over 15% in size)
Method in brief: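 Readout was ERE-driven luciferase luminescence in VM7Luc4E2 cells, which express full-length ER-alpha endogenously. Compounds were tested at 15 concentrations for 22hr alongside 10.0nM ICI-182,780 (final concentration).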

[15] = qHTS assay to identify small molecule agonists or antagonists of the thyroid stimulating hormone receptor (TSHR) signaling pathway - wild type cell line counter screen (AID 1259384; calls by dose curve)
Method in brief: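 Wild-type HEK293 cells were plated 18 h at 37 C/5% CO2, pin-dosed with compound plus Ro20-1724 medium, held 30 min at room temperature, then given cAMP-d2 and anti-cAMP-cryptate; fluorescence was read after 1 h. Fifteen concentrations, triplicate.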

[16] = qHTS assay to identify small molecule phospholipidosis (PLD) inducers (AID 1259344; active = well fitted curve in the direction sought with a large enough effect; an effect the other way counts as inactive or inconclusive)
Method in brief: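 After 4 h attachment on collagen I, HepG2 cells were dosed with compound alongside LipidTOX Red, kept 24 h at 37 C, fixed, and imaged for lamellar phospholipid pits.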

[17] = qHTS assay to identify small molecule antagonists of the sonic hedgehog signaling (Shh) pathway (AID 1259369; calls by dose curve; note: nearly all actives have a fitted effect of over 45% in size; note: potency is the fitted concentration of half-maximal effect)
Method in brief: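 Stable Gli1-Luc reporter NIH/3T3 clone; quantitative HTS in stimulated mode with conditioned medium. Luminescence measured after 24hr compound treatment at 37 C.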

[18] = qHTS assay to identify small molecule HDAC inhibitors (AID 1259364);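 note: wild-type HCT-116 cells with endogenous class I/II HDAC activity; top concentration of the series differs between compounds; nearly all actives have a fitted effect of over 45% in size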
Method in brief: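 Quantitative high-throughput format: overnight-seeded HCT-116 cells got compounds for 2 hr at 37C; HDAC-Glo I/II reagent added, 30 min RT, luminescence measured.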

[19] = biological target: Androgen receptor (Homo sapiens) (UniProt P10275); test: qHTS assay to identify small molecule agonists of the androgen receptor (AR) signaling pathway in the presence of an antagonist (AID 1259381; calls by dose curve; note: nearly all actives have a fitted effect of over 15% in size)
Androgen receptor (Homo sapiens), sequence (P10275 whole entry, looked up): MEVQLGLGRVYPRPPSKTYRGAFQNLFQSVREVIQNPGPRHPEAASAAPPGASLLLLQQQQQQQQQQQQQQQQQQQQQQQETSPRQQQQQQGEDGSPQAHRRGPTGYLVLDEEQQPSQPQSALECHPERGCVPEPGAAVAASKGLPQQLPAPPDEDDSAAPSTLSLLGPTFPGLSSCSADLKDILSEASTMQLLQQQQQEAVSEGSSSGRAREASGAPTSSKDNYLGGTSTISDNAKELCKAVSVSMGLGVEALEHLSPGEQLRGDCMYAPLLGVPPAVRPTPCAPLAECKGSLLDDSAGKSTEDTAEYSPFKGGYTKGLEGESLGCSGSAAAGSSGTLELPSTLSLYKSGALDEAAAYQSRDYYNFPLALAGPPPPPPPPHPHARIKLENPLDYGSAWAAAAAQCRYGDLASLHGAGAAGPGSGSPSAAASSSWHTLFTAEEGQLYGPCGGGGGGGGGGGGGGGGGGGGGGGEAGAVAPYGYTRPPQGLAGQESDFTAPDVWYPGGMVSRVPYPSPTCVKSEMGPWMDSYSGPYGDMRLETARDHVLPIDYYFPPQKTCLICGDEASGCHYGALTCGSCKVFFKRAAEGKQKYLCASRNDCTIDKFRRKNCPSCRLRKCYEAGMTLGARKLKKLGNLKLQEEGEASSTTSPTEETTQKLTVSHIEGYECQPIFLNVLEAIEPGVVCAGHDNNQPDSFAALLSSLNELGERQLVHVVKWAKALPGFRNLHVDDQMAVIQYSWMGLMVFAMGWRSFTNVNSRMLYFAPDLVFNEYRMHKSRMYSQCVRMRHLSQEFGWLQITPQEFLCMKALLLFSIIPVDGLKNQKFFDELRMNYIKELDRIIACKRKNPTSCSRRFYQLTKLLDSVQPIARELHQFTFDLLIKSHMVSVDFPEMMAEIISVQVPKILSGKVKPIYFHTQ
Method in brief: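 Reporter-gene luminescence from MDA-kb2 cells exposed 16hr at 37C (0% CO2) to 15-point compound titrations with 3.0uM final nilutamide as AR antagonist.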
% is set by controls: 0 for no effect and ±100 for the full control effect.

CN1CCC(=C2c3ccccc3CC(=O)c3sccc32)CC1
inactive: Potency [1] | outcome [2] | Potency [3] | outcome [4] | outcome [5] | Potency [6] | Potency [7] | outcome [8] | outcome [9] | outcome [10] | Potency [11] | Potency [12] | Potency [13] | Potency [14] | outcome [15]

CO/N=C(/C(=O)N[C@@H]1C(=O)N2C(C(=O)OCOC(=O)C(C)(C)C)=C(C)CS[C@H]12)c1csc(N)n1
inactive: Potency [1] | outcome [2] | Potency [3] | Potency [16] | outcome [5] | Potency [6] | Potency [7] | outcome [8] | Potency [17] | outcome [9] | outcome [10] | Potency [11] | Potency [12] | outcome [15]

O=C(CCCN1CCN(c2ccccn2)CC1)c1ccc(F)cc1
inactive: Potency [1] | outcome [2] | Potency [3] | Potency [16] | outcome [5] | Potency [7] | outcome [8] | Potency [17] | outcome [9] | outcome [10] | Potency [11] | Potency [13] | outcome [15]

CC(=O)N(CC(O)CO)c1c(I)c(C(=O)NCCO)c(I)c(C(=O)NCC(O)CO)c1I (stereo not drawn)
inactive: Potency [1] | outcome [2] | Potency [3] | Potency [16] | Potency [18] | outcome [5] | Potency [6] | Potency [7] | Potency [11] | Potency [12]

CN(C(=O)c1c(O)c2ccccc2n(C)c1=O)c1ccccc1
inactive: Potency [1] | outcome [2] | Potency [3] | Potency [16] | Potency [18] | outcome [5] | Potency [6] | Potency [7] | outcome [8] | Potency [17] | Potency [11] | Potency [12] | Potency [13]

CC(C)(C)c1ccc(O)c(O)c1
inactive: Potency [1] | outcome [2] | Potency [3] | Potency [16] | Potency [18] | outcome [5] | outcome [8] | Potency [11] | Potency [12] | Potency [13] | outcome [15]
active: Potency [6] 27.3 µM | Potency [7] 50.2 µM and 24.3 µM | Potency [17] 15.9 µM and 6.86 µM

NC(=O)c1ccc(N)cc1
inactive: Potency [1] | outcome [2] | Potency [3] | outcome [4] | outcome [5] | Potency [7] | Potency [17] | outcome [9] | outcome [10] | Potency [11] | Potency [12] | Potency [14] | outcome [15]

CCN(Cc1ccncc1)C(=O)C(CO)c1ccccc1 (stereo not drawn)
inactive: Potency [1] | outcome [2] | Potency [3] | Potency [16] | Potency [18] | outcome [5] | Potency [6] | Potency [7] | outcome [8] | Potency [17] | outcome [9] | outcome [10] | Potency [11]

C[N+](C)(C)CC(O)CC(=O)[O-] (stereo not drawn)
inactive: Potency [1] | outcome [2] | Potency [3] | Potency [16] | outcome [5] | Potency [7] | outcome [8] | Potency [11] | Potency [12] | Potency [13] | outcome [15]

Cc1[nH]c(=O)c(C#N)cc1-c1ccc2nccn2c1
inactive: Potency [1] | outcome [2] | Potency [3] | Potency [16] | Potency [18] | outcome [5] | Potency [6] | Potency [7] | Potency [11] | Potency [12] | outcome [15]

O=C(O)CN(CCOCCOCCN(CC(=O)O)CC(=O)O)CC(=O)O
inactive: cytotoxicity increase [1] -22.5% [at 0.29 µM] | activity change, negative = cytotoxicity [2] -0.0206% [at 0.349 µM] | viability change, negative = cytotoxic [3] 4.56% [at 0.349 µM] | Potency [16] | activity change, negative = inhibition [18] -0.631% [at 0.349 µM] | activity change, negative = cytotoxicity [5] 5.24% [at 0.349 µM] | viability change, negative = cytotoxic [6] -0.116% [at 0.349 µM] | viability change, negative = cytotoxic [7] 0.536% [at 0.349 µM] | activity change, negative = inhibition [17] 23.6% [at 0.349 µM] | activation [9] -3.04% [at 0.348 µM] | activity, negative = inhibition [10] -7.82% [at 0.349 µM] | activity change, negative = cytotoxicity [11] 4.76% [at 0.35 µM] | activity change, negative = cytotoxicity [12] 9.83% [at 0.349 µM] | activity change, negative = cytotoxicity [13] 2.26% [at 0.349 µM] | cAMP activity change [15] 3.85% [at 0.349 µM]

O=c1[nH]c(=O)n([C@H]2C[C@H](O)[C@@H](CO)O2)cc1I
inactive: Potency [1] | outcome [2] | Potency [3] | Potency [16] | Potency [18] | outcome [5] | Potency [6] | Potency [7] | outcome [8] | Potency [17] | outcome [9] | outcome [10] | Potency [11] | Potency [12] | Potency [13] | outcome [15]

COCCc1ccc(OCC(O)CNC(C)C)cc1 (stereo not drawn)
inactive: Potency [1] | outcome [2] | Potency [3] | Potency [16] | Potency [18] | outcome [5] | Potency [6] | Potency [7] | outcome [8] | Potency [17] | outcome [9] | outcome [10] | Potency [11] | Potency [12] | Potency [13] | outcome [15]

CCCN1CCCC[C@H]1C(=O)Nc1c(C)cccc1C
inactive: Potency [1] | outcome [2] | Potency [3] | Potency [16] | Potency [18] | outcome [5] | Potency [6] | Potency [7] | outcome [8] | Potency [17] | Potency [11] | Potency [12] | Potency [13] | outcome [15]

NCCc1cnc[nH]1
inactive: Potency [1] | outcome [2] | Potency [3] | Potency [16] | Potency [18] | outcome [5] | Potency [6] | Potency [7] | outcome [8] | Potency [17] | outcome [9] | outcome [10] | Potency [11] | Potency [12] | Potency [13]

Brc1c(NC2=NCCN2)ccc2nccnc12
inactive: Potency [1] | outcome [2] | Potency [3] | Potency [16] | Potency [18] | outcome [5] | Potency [6] | Potency [7] | outcome [8] | Potency [17] | outcome [10] | Potency [11] | outcome [15]

CO[C@]12C[C@@H](COC(=O)c3cncc(Br)c3)CN(C)[C@@H]1Cc1cn(C)c3cccc2c13
active: Potency [1] 26.8 µM
inactive: outcome [2] | Potency [3] | Potency [16] | Potency [18] | outcome [5] | Potency [6] | Potency [7] | outcome [8] | Potency [17] | Potency [12] | Potency [19] | Potency [13] | outcome [15]

CC(=O)OCC(=O)[C@@]1(O)CCC2C3CCC4=CC(=O)CC[C@]4(C)C3[C@@H](O)C[C@@]21C (stereo partly drawn)
inactive: Potency [1] | outcome [2] | Potency [3] | Potency [16] | Potency [18] | outcome [5] | Potency [7] | outcome [8] | Potency [17] | outcome [9] | outcome [10] | Potency [11] | Potency [12]
